According to PubChem BioAssay AID1159580 (chemical genetic matrix, 2015):
Among all 5,500 compounds or so, about 2,000 (36%) were called active. Inconclusive results (about 18%) are left out. Rule as the data show it: active = normalized growth mostly below about 0.91 (no sharp cut-off); inconclusive = no clear call, values can overlap the other calls; inactive = mostly above about 0.92. Some of the results follow.

Assay: chemical genetic growth profiling, strain panel (AID 1159580);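 also: tested at 20 µM; growth read once vehicle control cultures reached saturation at 30 °C; 1 = growth at the plate median or of vehicle wells; lower values mean less growth of the strain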
Settings: growth OD

Measured: normalized growth

COc1ccc2c3c1OC1C(O)CC=C4C(C2)N(C)CCC431 (stereo unspecified)
inactive: S. cerevisiae deletion strains, locus YAL013W, strain DEP1, hits give low values 0.994 | S. cerevisiae deletion strains, locus YBR021W, strain FUR4, hits give low values 1.01 | S. cerevisiae deletion strains, locus YBR229C, strain ROT2, hits give low values 1.01 | S. cerevisiae deletion strains, locus YCL029C, strain bik1, hits give low values 1.03 | S. cerevisiae deletion strains, locus YDL035C, strain GPR1, hits give low values 1.01 | S. cerevisiae deletion strains, locus YDL074C, strain BRE1, hits give low values 1.04 | S. cerevisiae deletion strains, locus YDL101C, strain DUN1, hits give low values 1.03 | S. cerevisiae deletion strains, locus YDL134C, strain PPH21, hits give low values 1.01 | S. cerevisiae deletion strains, locus YDL185W, strain tfp1, hits give low values 1.02 | S. cerevisiae deletion strains, locus YDL192W, strain arf1, hits give low values 1.02 | S. cerevisiae deletion strains, locus YDR101C, strain arx1, hits give low values 1 | S. cerevisiae deletion strains, locus YDR150W, strain NUM1, hits give low values 1.02 | S. cerevisiae deletion strains, locus YDR162C, strain NBP2, hits give low values 1.01 | S. cerevisiae deletion strains, locus YDR318W, strain mcm21, hits give low values 1.02 | S. cerevisiae deletion strains, locus YDR388W, hits give low values 1 | S. cerevisiae deletion strains, locus YDR502C, strain sam2, hits give low values 1.01 | S. cerevisiae deletion strains, locus YEL061C, strain CIN8, hits give low values 1.01 | S. cerevisiae deletion strains, locus YER110C, hits give low values 1.02 | S. cerevisiae deletion strains, locus YER155C, strain BEM2, hits give low values 0.996 | S. cerevisiae deletion strains, locus YER167W, strain BCK2, hits give low values 1.03 | S. cerevisiae deletion strains, locus YGL078C, strain dbp3, hits give low values 1.01 | S. cerevisiae deletion strains, locus YGL086W, strain mad1, hits give low values 1.02 | S. cerevisiae deletion strains, locus YGL248W, strain PDE1, hits give low values 1.02 | S. cerevisiae deletion strains, locus YGR078C, strain PAC10, hits give low values 1.03 | S. cerevisiae deletion strains, locus YGR135W, strain pre9, hits give low values 1.01 | S. cerevisiae deletion strains, locus YGR229C, strain SMI1, hits give low values 0.993 | S. cerevisiae deletion strains, locus YGR252W, strain gcn5, hits give low values 1.02 | S. cerevisiae deletion strains, locus YHR030C, strain SLT2, hits give low values 1.01 | S. cerevisiae deletion strains, locus YHR079C, strain IRE1 (second series), hits give low values 1.02 | S. cerevisiae deletion strains, locus YHR094C, strain hxt1, hits give low values 1.01 | S. cerevisiae deletion strains, locus YHR129C, strain ARP1, hits give low values 1.01 | S. cerevisiae deletion strains, locus YHR200W, strain rpn10, hits give low values 1.01 | S. cerevisiae deletion strains, locus YIL066C, strain RNR3, hits give low values 1.01 | S. cerevisiae deletion strains, locus YIL073C, strain SPO22, hits give low values 1.1 | S. cerevisiae deletion strains, locus YIL125W, strain kgd1, hits give low values 1.01 | S. cerevisiae deletion strains, locus YIR030C, strain dcg1, hits give low values 1.02 | S. cerevisiae deletion strains, locus YJL095W, strain BCK1, hits give low values 1.03 | S. cerevisiae deletion strains, locus YJL134W, strain LCB3, hits give low values 1.01 | S. cerevisiae deletion strains, locus YJL168C, strain set2, hits give low values 1.02 | S. cerevisiae deletion strains, locus YJL187C, strain SWE1 (second series), hits give low values 1.02 | S. cerevisiae deletion strains, locus YJR043C, strain POL32, hits give low values 1.03 | S. cerevisiae deletion strains, locus YJR075W, strain HOC1, hits give low values 1.02 | S. cerevisiae deletion strains, locus YKL009W, strain mrt4, hits give low values 1.03 | S. cerevisiae deletion strains, locus YKL068W, hits give low values 1.01 | S. cerevisiae deletion strains, locus YKL085W, strain MDH1 (second series), hits give low values 1.01 | S. cerevisiae deletion strains, locus YKL085W, strain MDH1, hits give low values 1.01 | S. cerevisiae deletion strains, locus YKL190W, strain CNB1, hits give low values 1.01 | S. cerevisiae deletion strains, locus YKR001C, strain vps1, hits give low values 1.03 | S. cerevisiae deletion strains, locus YLR039C, strain RIC1, hits give low values 1.04 | S. cerevisiae deletion strains, locus YLR058C, strain SHM2, hits give low values 1.02 | S. cerevisiae deletion strains, locus YLR102C, strain apc9, hits give low values 1.01 | S. cerevisiae deletion strains, locus YLR262C, strain YPT6, hits give low values 1.05 | S. cerevisiae deletion strains, locus YLR268W, strain sec22, hits give low values 1.02 | S. cerevisiae deletion strains, locus YLR330W, strain CHS5, hits give low values 1.01 | S. cerevisiae deletion strains, locus YLR342W, strain FKS1 (second series), hits give low values 1.02 | S. cerevisiae deletion strains, locus YLR371W, strain rom2, hits give low values 1.01 | S. cerevisiae deletion strains, locus YLR418C, strain cdc73, hits give low values 1.02 | S. cerevisiae deletion strains, locus YML016C, strain PPZ1, hits give low values 1.02 | S. cerevisiae deletion strains, locus YML032C, strain rad52, hits give low values 1.02 | S. cerevisiae deletion strains, locus YML124C, strain tub3, hits give low values 1.02 | S. cerevisiae deletion strains, locus YMR078C, strain ctf18, hits give low values 1.03 | S. cerevisiae deletion strains, locus YMR223W, strain ubp8, hits give low values 1.03 | S. cerevisiae deletion strains, locus YMR263W, strain SAP30, hits give low values 1.02 | S. cerevisiae deletion strains, locus YMR307W, strain GAS1, hits give low values 0.962 | S. cerevisiae deletion strains, locus YNL067W, strain RPL9B, hits give low values 1.03 | S. cerevisiae deletion strains, locus YNL128W, strain TEP1, hits give low values 1.02 | S. cerevisiae deletion strains, locus YNL153C, strain GIM3, hits give low values 1.02 | S. cerevisiae deletion strains, locus YNL233W, strain BNI4, hits give low values 1.02 | S. cerevisiae deletion strains, locus YNL250W, strain rad50, hits give low values 1.03 | S. cerevisiae deletion strains, locus YNL271C, strain bni1, hits give low values 1.01 | S. cerevisiae deletion strains, locus YNL298W, strain CLA4, hits give low values 1.03 | S. cerevisiae deletion strains, locus YNL307C, strain MCK1, hits give low values 1.02 | S. cerevisiae deletion strains, locus YNL322C, strain KRE1, hits give low values 1.01 | S. cerevisiae deletion strains, locus YNR052C, strain pop2, hits give low values 1.02 | S. cerevisiae deletion strains, locus YOL006C, strain TOP1, hits give low values 1.1 | S. cerevisiae deletion strains, locus YOL012C, strain htz1 0.859 | S. cerevisiae deletion strains, locus YOL147C, strain pex11, hits give low values 1 | S. cerevisiae deletion strains, locus YOR061W, strain CKA2, hits give low values 1.02 | S. cerevisiae deletion strains, locus YOR069W, strain VPS5, hits give low values 1.01 | S. cerevisiae deletion strains, locus YOR136W, strain idh2, hits give low values 1.02 | S. cerevisiae deletion strains, locus YOR144C, strain elg1, hits give low values 1.02 | S. cerevisiae deletion strains, locus YOR184W, strain ser1, hits give low values 1.03 | S. cerevisiae deletion strains, locus YOR316C, strain cot1, hits give low values 1.02 | S. cerevisiae deletion strains, locus YPL055C, strain LGE1, hits give low values 1.03 | S. cerevisiae deletion strains, locus YPL241C, strain CIN2, hits give low values 1.01 | S. cerevisiae deletion strains, locus YPR119W, strain clb2, hits give low values 1 | S. cerevisiae deletion strains, locus YPR141C, strain kar3, hits give low values 1.01 | S. cerevisiae deletion strains, locus YPR163C, strain tif3, hits give low values 1.02 | S. cerevisiae deletion strains, locus YPR167C, strain met16, hits give low values 1.02 | S. cerevisiae deletion strains, strain wtn01, hits give low values 1.01 | S. cerevisiae strains, strain wild type, hits give low values 1
